ERG-DNA inh: blocks human ERG Ets domain binding to DNA. Potency, µM (series often up to 76.9 µM), most hits filed as inhibitors. P11308. AID 624246. 370,000 compounds, 0.028% hits. fluorescence polarization, His-ERG Ets domain / labelled DNA; active = well fitted inhibition curve with a large enough effect in the polarisation, with a control signal flat; inconclusive = small, poorly fitted or top-dose-only effect, or effect the other way, or a change in a side signal; inactive = no such curve, though single readings can be large or run the other way; the % refers to the polarisation;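 note: polarization taken with two DNA probes labelled with fluorescein and Texas red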
Target sequence (P11308 whole entry, looked up, the tested form may be a part): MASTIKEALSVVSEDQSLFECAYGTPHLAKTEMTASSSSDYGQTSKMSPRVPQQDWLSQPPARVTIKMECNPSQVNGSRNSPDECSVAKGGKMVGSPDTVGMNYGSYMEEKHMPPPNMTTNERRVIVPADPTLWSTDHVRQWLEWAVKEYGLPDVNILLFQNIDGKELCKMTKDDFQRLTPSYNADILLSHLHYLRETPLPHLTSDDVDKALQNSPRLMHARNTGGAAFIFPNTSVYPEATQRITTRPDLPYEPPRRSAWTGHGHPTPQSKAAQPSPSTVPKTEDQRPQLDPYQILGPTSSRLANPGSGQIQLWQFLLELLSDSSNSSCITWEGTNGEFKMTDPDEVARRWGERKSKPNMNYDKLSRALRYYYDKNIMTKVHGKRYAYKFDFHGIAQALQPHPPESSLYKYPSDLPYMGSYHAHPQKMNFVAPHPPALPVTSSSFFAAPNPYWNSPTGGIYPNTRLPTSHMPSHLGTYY
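His-tagged ERG Ets domain (1 uM in the protein solution; 300mM KCl, 50mM Tris-HCl, 1mM EDTA, 1mM DTT, pH 7.5) received compound, then a probe mix of 5 nM fluorescein-DNA and 100nM Texas-615-DNA. Fluorescence polarization was read for both dyes.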
FUS yeast rescue: suppressors of FUS proteinopathy in yeast | S. cerevisiae FUS-expressing, growth rescue, OD600, 24 h | Potency, µM (doses to about 76.6 µM), usual class: activators | 390,000 compounds, 0.24% hits; note: nearly all actives have a fitted effect of over 55% in size
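Galactose (2%) drives FUS expression in yeast precultured in raffinose; seeding density OD 0.005. Test compounds incubated 24hr at 30C and 99% humidity before absorbance at 600 nm was measured.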
Mito fusion act: blocks mitochondrial division or promotes mitochondrial fusion; S. cerevisiae fusion-defective mutant growth rescue, CellTiterGlo 48 h; Potency, µM (doses to about 46.1 µM), most hits filed as activators; 320,000 compounds, 0.23% hits; AID 485298; note: nearly all actives have a fitted effect of over 45% in size
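S. cerevisiae fusion-defective temperature-sensitive mutants (e.g. fzo1-1, mgm1-5) grown 48 h at 37C in YPEG (ethanol/glycerol non-fermentable) medium with 23 nl compound per well; growth rescue read as CellTiterGlo luminescence.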
aSyn rescue: alpha-synuclein toxicity inhibition in yeast; 370,000 compounds, 0.14% hits; Potency, µM (doses to about 46.1 µM), usual class: activators; Yeast expressing alpha-synuclein, growth rescue, BacTiter-Glo, 24 h; note: nearly all actives have a fitted effect of over 65% in size
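Screening used galactose-induced yeast with toxic alpha-synuclein levels, exposed to compound for 24 hr at 30 deg C. Cell growth, read with BacTiter-Glo luminescence, gave the measured signal.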
TDP-43 yeast inh: inhibitors of TDP-43 toxicity in yeast; TDP-43 expressing yeast growth rescue, BacTiter-Glo, 24 h; AID 652104; Potency, µM (series often up to 46.1 µM), hits mostly activators; 410,000 compounds, 1.8% hits; note: nearly all actives have a fitted effect of over 50% in size
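Readout is BacTiter-Glo luminescence of cell growth, so inhibitors register as activators. TDP-43-expressing yeast at OD600=0.02 in galactose medium, after raffinose pregrowth to mid-log, were incubated with compound for 24 hr at 30 deg C.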
Abeta yeast res: compounds reversing amyloid beta toxicity in yeast. Potency, µM (titrated, usually from 46.1 µM), hits mostly activators. 410,000 compounds, 0.063% hits. AID 1347071. yeast expressing A-beta42, growth rescue, OD600, 48 h; response scale: 0% DMSO, 100% iron-clioquinol control; note: nearly all actives have a fitted effect of over 55% in size
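Growth rescue measured by 600 nm absorbance after 48 h yeast culture at 30 C with compound. Values normalized between DMSO and an equimolar ferric chloride plus clioquinol control.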
Hits are given with their value; n = inactive; u = inconclusive; x = not tested or not shown; [ ] = another dose, or the depositor's remark. In the library only some 2.2% were active in any assay of this set; here they are far more common. Unless noted, calls come from the whole dose curve; as a rule, active = well fitted curve in the direction sought with a large enough effect; inconclusive = small, poorly fitted or top-dose-only effect, or another doubt; inactive = no such curve, though single readings can be large; an effect the other way counts as inactive or inconclusive.

SMILES	ERG-DNA inh	FUS yeast rescue	Mito fusion act	aSyn rescue	TDP-43 yeast inh	Abeta yeast res
COc1ccccc1NC(=O)CSc1nnc(C2CCCCC2)o1	n	n	n	n	17.8µM	u
COc1ccc(NC(=O)N2CCN(S(=O)(=O)c3ccc4c(ccn4C)c3)CC2)c(OC)c1	n	13µM	x	n	n	n
O=C(CSc1ccc2nnc(-c3cccs3)n2n1)N1CCCC1	n	n	n	n	n	n
CC1(C)CC(N2CCN(CCO)CC2)=CC(=S)N1	n	n	n	18µM	u	n
CCN1C(C(=O)c2ccccc2)=C(OC(=O)c2ccc(OC)cc2)c2ccccc2S1(=O)=O	n	n	x	x	n	n
CCc1cccc(C)c1NC(=O)CCCN1C(=O)C(c2ccccc2)Oc2cccnc21 (centres undefined)	n	n	x	x	n	n
COc1nc(NCc2cccnc2)nc(OC)n1	n	n	n	n	n	n
O=C(Cn1ccc(=O)[nH]c1=O)c1ccc([N+](=O)[O-])o1	x	n	x	n	n	n
CC(=O)Nc1ccc(S(=O)(=O)N(C)CC(=O)N/N=C/c2ccncc2)cc1	n	n	22.4µM	n	n	n
CCOC(=O)c1noc2nc(C)n(CC(=O)Nc3ccc(OC)c(Cl)c3)c(=O)c12	n	n	x	n	n	n
COc1ccc([N+](=O)[O-])cc1NC(=O)CCS(=O)(=O)c1ccc(Br)cc1	n	n	n	n	n	n
CCN(CC)c1nc(N)c2c(N)nc3c(c2c1C#N)CC(c1ccccc1)O3 (centres undefined)	n	n	n	n	n	n
COc1ccc(C(O)c2nc(-c3cccc(F)c3)cs2)cc1 (centres undefined)	x	n	x	u	14µM	n
CC(C)c1nc(SCC(=O)N2CCCCCC2)c2c(=O)n(C)c(=O)n(C)c2n1	n	n	n	n	n	n
Cc1cc2cc(C)c3nnc(SCc4ccccn4)n3c2cc1C	n	n	n	n	n	n
Cc1cc(C(=O)OCC(=O)NC2(C#N)CCCCC2)c(C)o1	n	n	n	n	n	n
Cc1ccc(C(C)C)c(OCC(=O)Nc2cccc(-c3nc4ncccc4o3)c2)c1	n	n	x	x	22.4µM	n
Cn1nnc2c(NCc3ccc(Cl)cc3)ncnc21	n	n	x	x	11µM	n
Cc1ccc(S(=O)(=O)N2CCN(C(=O)COC(=O)CCOc3cc(C)ccc3C)CC2)c(C)c1	n[15.4 µM]	x	x	n	n	u
Cc1ccc2nc(NC(=O)CSc3nccn3Cc3ccc(F)cc3)sc2c1	n	n	x	u	22.4µM	u
COc1ccc([N+](=O)[O-])cc1NCc1cccnc1	n	n	n	n	n	n
CCOC(=O)C1CCCN(C(=O)c2cc(-c3ccccc3)cs2)CC1 (centres undefined)	x	n	x	n	18µM	n
CC(C)(C)OC(=O)NCCCCCc1nnc(SCc2ccccc2)o1	n	n	n	n	35µM	n
COc1ccc(Cl)cc1NC(=O)CN(c1cccc(C)c1C)S(=O)(=O)c1ccccc1	n	22.4µM	x	x	n	n
Cc1ccccc1C(=O)Nc1cccc(NC(=S)NC(=O)c2cccs2)c1	n	n	n	n	n	n
S=C1NCN(Cc2ccco2)CN1CCc1ccccc1	n	n	n	n	u	14µM
COc1ccc(NC(=O)CN2C(=O)CCc3cc(S(=O)(=O)N4CCOCC4)ccc32)cc1Cl	n	n	x	x	u	n
Cc1n[nH]c(=S)n1/N=C/c1ccc(OCc2ccc(Cl)cc2)cc1	n	n	n	n	u	n
c1ccc(-c2ccc3[nH]ccc3c2)cc1	n	n	n	n	12.6µM	n
O=C(CSc1nc2ncccc2o1)Nc1cccc(C(F)(F)F)c1	n	n	x	x	10µM	12.6µM

Compound activity from PubChem BioAssay.
